From PubChem BioAssay (Tox21)
Results filed as inconclusive are left out. Active and inactive are the calls of the source. Unless noted, calls follow the shape of the dose curve; as a rule, active = well fitted curve in the direction sought with a large enough effect in the repeat runs; inconclusive = weak or mixed curves; inactive = no such curve, though single readings can be large; an effect the other way counts as inactive or inconclusive.

How the values were obtained:
[1] = qHTS assay to identify small molecule antagonists of the estrogen related receptor (ERR) signaling pathway - cell viability counter screen (AID 1224818);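 also: series mostly up to about 46 µM; viability measured after 17.5 h of compound exposure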
Procedure, shortened: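 Quantitative high-throughput viability counter screen in ERR cells. Compounds (DMSO) incubated 17.5 h at 37 C; read-out was CellTiter-Fluor fluorescence.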

[2] = qHTS assay to identify small molecule antagonists of the estrogen related receptor (ERR) signaling pathway (AID 1224819;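 also: luminescence from an ERR-driven luciferase reporter measured with One-Glo reagent; series mostly up to about 46 µM; nearly all actives have a fitted effect of over 50% in size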)
Procedure, shortened: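 ERR reporter cell line (NTP) plated at 2,000 cells/well, settled 6 h at 37C/5% CO2, then exposed to LOPAC compounds for 18 h at 37C. One-Glo luciferase luminescence read after 30 min at room temperature.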

[3] = qHTS assay to identify small molecule agonists of the estrogen related receptor (ERR) signaling pathway (AID 1224820)
Procedure, shortened: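 Luminescence readout (One-Glo, 30 min RT) from NTP-supplied ERR cell line exposed to compounds for 18 h at 37 C. Cells seeded 2,000 per well and pre-incubated 6 h before pin-tool compound transfer.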

[4] = test system: estrogen-related receptor alpha (ERRalpha) with PGC-1alpha coactivator, human; experiment: qHTS assay to identify small molecule antagonists of the estrogen related receptor signaling pathway with the pleiotropic PPARgamma coactivator (PGC) (AID 1224821; calls by dose curve;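 also: series mostly up to about 46 µM; lower luminescence signal means antagonism of PGC/ERR signalling; nearly all actives have a fitted effect of over 50% in size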)
Procedure, shortened: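 PGC/ERR reporter cells; 6 h pre-incubation 37 C/5% CO2; pin-tool compound in DMSO, 18 h 37 C; One-Glo added, 30 min RT; luminescence read. qHTS antagonist mode.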

[5] = qHTS assay to identify small molecule antagonists of the estrogen related receptor signaling pathway with the pleiotropic PPARgamma coactivator (PGC) cell viability counter screen (AID 1224822; also: series mostly up to about 46 µM)
Procedure, shortened: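 Cytotoxicity in the PGC/ERR cell line is assessed with CellTiter-Fluor, read as fluorescence intensity 30 min after reagent addition, following 17.5 h compound treatment at 37 C.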

[6] = qHTS assay to identify small molecule agonists of the estrogen related receptor signaling pathway with the pleiotropic PPARgamma coactivator (PGC) (AID 1224823)
Procedure, shortened: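 Luminescence readout (One-Glo, 30 min RT) from PGC/ERR cell line treated 18 h at 37 C with pin-tool-delivered DMSO compound solutions; cells plated 6 h before dosing. Quantitative HTS format.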

Measured: Potency

CC(N)c1cccc(Cl)c1Cl (stereo unspecified)
inactive: [1] | [2] | [3] | [4] | [5] | [6]

CC(=O)NCCc1c[nH]c2ccccc12
inactive: [1] | [2] | [3] | [4] | [5] | [6]

C[N+](C)(C)CC#CCN1CCCC1=O
inactive: [1] | [2] | [3] | [4] | [5] | [6]

CCCN(CCC)C1CCc2cccc(O)c2C1 (stereo unspecified)
inactive: [1] | [2] | [3] | [4] | [5] | [6]

c1ccc2c(N3CCNCC3)cccc2c1
inactive: [1] | [2] | [3] | [4] | [5] | [6]

COc1ccc2[nH]cc(CCN)c2c1
inactive: [1] | [2] | [3] | [4] | [5] | [6]
